The record followed here is PubChem BioAssay.

In assay [1] the target is Albumin (Bos taurus) (UniProt P02769). Briefly: bovine serum albumin binders on microarray, profiling panel, artefact control for SMM control protein annotation, biochemical, small-molecule microarray, Alexa647 label, 635/667 nm fluorescence (AID 1118).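 Further: score merges 667 nm emission intensity and signal-to-noise per printed compound spot.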 Conditions: BSA-A647 binding, fluorescence 635 nm, higher = more signal.
Assay [2] in a line: small-molecule microarray binders of probe aXIP, primary screen, biochemical, NeuroSMM set, 635/667 nm fluorescence (AID 1119).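 Further: probe is the protein aXip251-270 applied at 1 µg/mL to compound-printed slides; binding of probe to printed compounds measured as 667 nm fluorescence plus signal to noise.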 The settings on record: higher = more signal, called active from +8 up or from −8 down.
Assay [3] in a line: small-molecule binders of probe aNOTCH3, primary screen, biochemical, small-molecule microarray, 635/667 nm fluorescence (AID 1120).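 Further: probe is a biotin-tagged antibody raised against NOTCH3 rather than NOTCH3 protein; score merges spot fluorescence near 667 nm with spot signal to noise.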 The settings on record: higher = more signal.
Assay [4] in a line: small-molecule binders of probe aNOTCH2, primary screen, biochemical, small-molecule microarray, 635/667 nm fluorescence (AID 1121).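 Further: score merges feature fluorescence read at 667 nm with its signal to noise.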 Conditions: higher = more signal.
The target of assay [5] is Carbonic anhydrase 2 (Homo sapiens) (UniProt P00918). Briefly: CAII small-molecule binders, profiling panel, biochemical, small-molecule microarray, Alexa647-labelled CAII (AID 1122). The settings on record: CAII-A647 binding fluorescence, higher = more signal.
Assay [6] in a line: COS7 lysate on small-molecule microarray, probe aHis, 635 nm (AID 1123).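 Further: z-score combines 667nm fluorescence intensity with signal-to-noise per printed compound spot.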 The settings on record: COS7 cell lysate, fluorescence, higher = more signal.
A short description of assay [7]: compound binding in COS7 lysate, probe aLAP1, primary screen, cell lysate, small-molecule microarray (AID 1124).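 Further: lysate comes from COS7 cells expressing LAP1 and is applied at 0.3 µg/mL; score merges spot fluorescence near 667 nm with signal-to-noise over triplicate slides.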 Conditions: probe aLAP1, fluorescence, higher = more signal.
The subject of assay [8] is Sam68 (KHDRBS1). As to the kind of experiment: Sam68 small-molecule binders, primary screen, biochemical, small-molecule microarray, 635 nm fluorescence (AID 1125).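 Further: score merges 667 nm channel intensity with signal to noise over triplicate slides.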 Conditions: small-molecule microarray binding, higher = more signal.
Assay [9] has as its system Chordin-like protein 2 (CHRDL2). Briefly: CHRDL2 small-molecule binders, primary screen, biochemical, small-molecule microarray, 635 nm fluorescence (AID 1126).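 Further: printed compound slides probed with Chrdl2 protein at 4 µg/mL for 1 h at 4 C; score merges 667 nm emission intensity with signal to noise over three replicate slides.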 Conditions: small-molecule microarray binding, fluorescence 635 nm; higher = more signal.
Assay [10] has as its target Concanavalin-A (Canavalia ensiformis) (UniProt P02866). As to the kind of experiment: ConA small-molecule binders, primary screen, artefact control for SMM control protein annotation, biochemical, small-molecule microarray, Alexa647 label, 635 nm (AID 1127).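 Further: z combines 667 nm emission intensity with signal-to-noise across three replicate slides.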 The settings on record: ConA-A647 binding fluorescence, higher = more signal.
A short description of assay [11]: anti-His antibody binders, primary screen, artefact control for SMM control protein annotation, biochemical, small-molecule microarray, 635 nm fluorescence (AID 1128).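 Further: score merges feature fluorescence with signal-to-noise for each printed compound spot.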 The settings on record: anti-His Alexa647 antibody binding, higher = more signal.
Assay [12] concerns Human papillomavirus type 1a E7 protein (residues 1-88). As to the kind of experiment: HPV1a E7 small-molecule binders, primary screen, biochemical, small-molecule microarray, residues 1-88, 635 nm (AID 1129). The settings on record: small-molecule microarray binding, fluorescence 635 nm; higher = more signal.
Assay [13] deals with Focal adhesion kinase 1 (Homo sapiens) (UniProt Q05397). As to the kind of experiment: small-molecule microarray binders of FAK, primary screen, biochemical, 635/667 nm fluorescence, BSA, DTT (AID 1130).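 Further: composite of spot emission at 667 nm and signal to noise over triplicate slides.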 Conditions: PTK2 binding, 635 nm fluorescence, higher = more signal.
The subject of assay [14] is Fibrinogen (Alexa647-labelled). Briefly: fibrinogen binders on compound microarrays, profiling panel, artefact control for SMM control-protein annotation, biochemical, small-molecule microarray, 635/667 nm fluorescence (AID 1131).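 Further: z-score merges 667 nm fluorescence with per-spot signal-to-noise over triplicate slides.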 The settings on record: fibrinogen-A647 binding fluorescence, higher = more signal.
The target of assay [15] is Follistatin (Homo sapiens) (UniProt P19883). As to the kind of experiment: follistatin binders on small-molecule microarrays, primary screen, biochemical, small-molecule microarray, 635/667 nm fluorescence (AID 1132). Conditions: FST binding, 635 nm fluorescence, higher = more signal.
The target of assay [16] is Fibroblast growth factor 2 (Homo sapiens) (UniProt P09038). As to the kind of experiment: FGF2 binders on small-molecule microarrays, primary screen, biochemical, small-molecule microarray, 635/667 nm fluorescence (AID 1133). The settings on record: small-molecule microarray binding, FGF2, fluorescence 635/667; higher = more signal.
Assay [17] in a line: mitochondrial membrane potential change in A549 cells, profiling panel, cell-based, JC-1 fluorescence, basal, 24 h, 100 nL (AID 1138).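 Further: A549 lung adenocarcinoma cells under basal conditions with no added stimulus; test concentration not given here.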 Conditions: higher = more signal.
In assay [18] the test system is Lefty1. As to the kind of experiment: Lefty1 binders on small-molecule microarrays, primary screen, biochemical, small-molecule microarray, 635/667 nm fluorescence (AID 1139). The settings on record: small-molecule microarray binding, fluorescence 635/667; higher = more signal.
Assay [19] has as its system wheat germ agglutinin (Triticum aestivum), Alexa647-labelled. Briefly: wheat germ agglutinin binders on compound microarrays, profiling panel, artefact control for SMM control-protein annotation, biochemical, small-molecule microarray, 635/667 nm fluorescence (AID 1140).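 Further: score merges 667 nm feature emission with signal to noise over triplicate slides.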 Conditions: WGA-A647 binding, 635 nm fluorescence, higher = more signal.
For assay [20], the target named is Luciferin 4-monooxygenase (Photinus pyralis) (UniProt P08659). Briefly: firefly luciferase enzyme inhibitors, primary screen, biochemical, luminescence, purified enzyme, 2006 set (AID 1141).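 Further: cell-free assay with purified firefly luciferase at 100 ng per well in PBS; test concentration not given here.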 The settings on record: SteadyGlo luminescence, 30 min, higher = more signal, called active from +8 up or from −8 down.

SMILES strings stand for the structures. Calls of active or inactive are those of the source.

Sequence of Follistatin (Homo sapiens) (P19883 whole entry, looked up): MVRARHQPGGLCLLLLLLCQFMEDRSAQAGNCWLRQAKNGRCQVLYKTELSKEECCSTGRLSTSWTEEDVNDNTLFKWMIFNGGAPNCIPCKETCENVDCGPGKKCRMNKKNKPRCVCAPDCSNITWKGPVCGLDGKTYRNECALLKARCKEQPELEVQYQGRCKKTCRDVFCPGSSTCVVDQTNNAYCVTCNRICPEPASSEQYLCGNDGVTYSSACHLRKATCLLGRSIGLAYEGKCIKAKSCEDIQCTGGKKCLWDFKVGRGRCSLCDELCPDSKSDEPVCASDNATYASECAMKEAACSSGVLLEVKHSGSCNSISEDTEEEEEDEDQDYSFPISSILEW
Sequence of Albumin (Bos taurus) (P02769 whole entry, looked up): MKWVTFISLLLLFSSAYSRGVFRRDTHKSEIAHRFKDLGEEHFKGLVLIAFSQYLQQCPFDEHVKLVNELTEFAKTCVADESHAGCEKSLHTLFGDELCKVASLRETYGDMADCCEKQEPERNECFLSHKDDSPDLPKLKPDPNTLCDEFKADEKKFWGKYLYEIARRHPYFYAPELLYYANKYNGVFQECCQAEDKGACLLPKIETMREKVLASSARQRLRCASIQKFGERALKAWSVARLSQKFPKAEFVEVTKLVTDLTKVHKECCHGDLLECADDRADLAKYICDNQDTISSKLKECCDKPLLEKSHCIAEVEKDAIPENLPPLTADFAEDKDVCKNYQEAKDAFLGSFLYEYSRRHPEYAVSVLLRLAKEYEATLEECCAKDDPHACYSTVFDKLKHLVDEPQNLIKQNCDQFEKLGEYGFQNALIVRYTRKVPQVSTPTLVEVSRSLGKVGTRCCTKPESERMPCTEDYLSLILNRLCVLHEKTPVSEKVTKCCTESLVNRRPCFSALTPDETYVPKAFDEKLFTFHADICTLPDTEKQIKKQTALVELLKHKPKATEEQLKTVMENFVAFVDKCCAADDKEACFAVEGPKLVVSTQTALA
Sequence of Fibroblast growth factor 2 (Homo sapiens) (P09038 whole entry, looked up): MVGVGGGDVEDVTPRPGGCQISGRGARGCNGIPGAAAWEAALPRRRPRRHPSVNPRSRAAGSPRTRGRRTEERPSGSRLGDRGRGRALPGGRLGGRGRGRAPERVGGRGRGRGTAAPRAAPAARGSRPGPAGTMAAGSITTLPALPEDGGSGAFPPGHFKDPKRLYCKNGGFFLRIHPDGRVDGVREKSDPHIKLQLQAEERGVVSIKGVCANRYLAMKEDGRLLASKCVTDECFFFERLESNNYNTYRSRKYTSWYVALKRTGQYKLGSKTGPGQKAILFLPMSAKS
Sequence of Concanavalin-A (Canavalia ensiformis) (P02866 whole entry, looked up): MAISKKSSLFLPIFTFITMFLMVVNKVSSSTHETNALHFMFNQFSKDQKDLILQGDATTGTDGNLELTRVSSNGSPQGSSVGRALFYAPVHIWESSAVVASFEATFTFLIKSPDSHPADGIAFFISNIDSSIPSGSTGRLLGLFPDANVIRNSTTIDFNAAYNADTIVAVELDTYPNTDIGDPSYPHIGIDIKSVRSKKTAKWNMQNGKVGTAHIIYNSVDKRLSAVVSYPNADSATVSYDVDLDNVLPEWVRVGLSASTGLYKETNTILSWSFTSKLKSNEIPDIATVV
Sequence of Focal adhesion kinase 1 (Homo sapiens) (Q05397 whole entry, looked up): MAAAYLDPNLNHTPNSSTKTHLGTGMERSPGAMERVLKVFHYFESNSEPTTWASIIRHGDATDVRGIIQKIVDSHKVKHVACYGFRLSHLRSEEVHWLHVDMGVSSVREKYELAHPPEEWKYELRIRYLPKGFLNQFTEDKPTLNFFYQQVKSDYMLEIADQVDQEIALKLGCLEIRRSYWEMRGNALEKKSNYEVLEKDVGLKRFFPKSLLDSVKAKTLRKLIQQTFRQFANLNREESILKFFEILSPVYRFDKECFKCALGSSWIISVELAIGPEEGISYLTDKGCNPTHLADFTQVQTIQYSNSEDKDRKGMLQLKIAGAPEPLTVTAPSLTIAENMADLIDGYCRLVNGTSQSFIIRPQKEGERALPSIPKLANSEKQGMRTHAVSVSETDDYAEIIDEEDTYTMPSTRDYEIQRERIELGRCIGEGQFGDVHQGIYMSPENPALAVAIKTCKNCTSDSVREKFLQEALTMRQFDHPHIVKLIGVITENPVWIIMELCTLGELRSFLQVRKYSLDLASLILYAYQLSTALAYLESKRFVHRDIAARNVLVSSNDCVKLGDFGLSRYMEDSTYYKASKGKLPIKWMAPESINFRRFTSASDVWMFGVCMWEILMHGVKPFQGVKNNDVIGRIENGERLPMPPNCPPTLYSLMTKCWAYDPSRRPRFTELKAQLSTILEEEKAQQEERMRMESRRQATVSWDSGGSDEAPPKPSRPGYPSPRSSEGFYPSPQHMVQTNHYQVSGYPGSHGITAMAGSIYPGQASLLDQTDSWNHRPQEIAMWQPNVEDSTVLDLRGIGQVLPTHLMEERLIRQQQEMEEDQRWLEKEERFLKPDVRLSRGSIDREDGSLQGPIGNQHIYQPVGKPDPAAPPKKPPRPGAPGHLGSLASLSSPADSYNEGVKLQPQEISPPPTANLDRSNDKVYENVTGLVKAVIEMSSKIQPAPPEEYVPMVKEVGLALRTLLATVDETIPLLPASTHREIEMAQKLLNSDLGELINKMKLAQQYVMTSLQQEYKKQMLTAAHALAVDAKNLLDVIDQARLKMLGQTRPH
Sequence of Luciferin 4-monooxygenase (Photinus pyralis) (P08659 whole entry, looked up): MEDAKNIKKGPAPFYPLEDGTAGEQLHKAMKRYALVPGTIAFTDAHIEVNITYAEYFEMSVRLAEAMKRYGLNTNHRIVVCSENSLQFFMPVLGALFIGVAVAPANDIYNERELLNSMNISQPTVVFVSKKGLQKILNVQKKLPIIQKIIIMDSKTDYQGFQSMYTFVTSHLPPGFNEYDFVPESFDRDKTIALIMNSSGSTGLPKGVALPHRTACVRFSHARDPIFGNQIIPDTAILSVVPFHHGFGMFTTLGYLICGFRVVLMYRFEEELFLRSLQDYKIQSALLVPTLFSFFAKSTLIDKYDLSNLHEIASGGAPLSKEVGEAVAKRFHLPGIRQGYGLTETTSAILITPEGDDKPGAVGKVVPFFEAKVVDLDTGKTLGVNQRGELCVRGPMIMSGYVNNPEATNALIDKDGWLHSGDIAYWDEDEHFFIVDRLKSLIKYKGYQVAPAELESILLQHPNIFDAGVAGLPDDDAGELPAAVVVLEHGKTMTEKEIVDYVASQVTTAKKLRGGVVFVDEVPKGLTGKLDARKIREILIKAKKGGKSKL

As for `CCCCCN1CC=CC23O[C@@H]4/C=C\CCC(C)OC(=O)C4[C@H]2C(=O)N(C(CO)C(C)C)[C@@H]3C1=O` (stereo not given in full), the composite z-score in [1] is 0.157; in assay [3], -0.247; in assay [4] it was -0.182; in assay [5] it was 0.824; in assay [6], 0.337; in [7] it was 0.57. Further, the composite z-score in [8] was 0.132; in assay [9], -0.461; in assay [10], 0.192; in [11], 1.03; in assay [12], -0.46; in [13] it was 1.94. For the same molecule, the composite z-score in assay [14] was -1.41; in assay [15], 0.032; in assay [16], -0.318; in [18], 0.287; in [19], 1.41. Moreover, in [2], the composite Z-score was 0.141 (inactive). The z-score is -0.87 in assay [17] and 0.551 (inactive) in [20].

In the case of `COc1ccc(C#Cc2ccc3c(c2)[C@]2(C(=O)N3)[C@H](c3ccc(OCCO)cc3)N3[C@H](c4ccccc4)[C@H](c4ccccc4)OC(=O)[C@H]3[C@@H]2C(=O)NC[C@H](O)c2ccccc2)cc1`, the composite z-score in assay [1] was 0.615; in assay [3], 0.779; in assay [4] it was -0.0531; in assay [5] it was 0.496; in assay [6], 1.71; in assay [7] it was 0.117. In addition, the composite z-score amounted to 1.3 in [8]; 0.152 in assay [9]; 1.02 in assay [10]; 0.825 in assay [11]; 1.23 in assay [12]; 0.116 in [13]. The composite z-score amounted to 0.928 in assay [14]; 0.789 in [15]; 1.05 in assay [16]; 0.906 in [18]; 0.887 in assay [19]. For the same molecule, the composite Z-score in [2] was -0.128 (inactive). Moreover, the results for the z-score in [17] and in [20] were -1.54 and -0.0696 (inactive), respectively.

As for `CCOC(=O)C[C@H]1[C@H](OC(=O)c2ccc(C(=O)c3ccccc3)cc2)[C@@H](NC(=O)CC(C)C)c2cc(OCCCO)ccc2N1C(=O)c1ccccc1`, the composite z-score in assay [1] is 0.415; in [3] it was 0.104; in assay [4], -0.0357; in assay [5] it was 0.351; in assay [6] it was 1.01; in assay [7], -0.0609. Moreover, the composite z-score in assay [8] came out at 1.3; in assay [9] it was 0.262; in [10], 1.05; in assay [11], 0.152; in assay [12], 1.11; in [13] it was 0.188. The composite z-score in assay [14] was found to be 0.965; in assay [15], 0.839; in [16] it was 0.609; in assay [18] it was 1.26; in assay [19], 0.227. Besides, in assay [2], the composite Z-score was -0.24 (inactive). For the same molecule, the z-score in assay [17] was 1.63; in assay [20], -0.675 (inactive).

For the molecule `COC(=O)[C@]1(CCS(=O)(=O)c2ccccc2)N=C(c2ccc(OCCCO)cc2)O[C@@H]1c1ccccc1N=[N+]=[N-]`, the composite z-score in [1] is -0.325; in assay [3] it was 0.359; in [4], 0.142; in assay [5], 0.78; in assay [6] it was 2.93; in [7], 0.612. For the same molecule, the composite z-score was found to be 1.29 in assay [8]; 0.412 in [9]; 1.19 in [10]; 3.54 in assay [11]; 1.27 in assay [12]; 0.263 in [13]. The composite z-score in assay [14] turned out to be 0.906; in [15], 1.39; in assay [16], 1.75; in assay [18], 0.387; in assay [19] it was 1.09. Besides, the composite Z-score in assay [2] was 0.0652 (inactive). The z-score was -0.447 in assay [17] and -1.32 (inactive) in assay [20].

For `CCCC#C[Si](O[C@H](CC)c1cn([C@H](C)c2ccccc2)nn1)(C(C)C)C(C)C`, the composite z-score in assay [1] was 0.468; in assay [3] it was -0.112; in assay [4], -0.0317; in assay [5], 0.26; in assay [6], 0.47; in assay [7] it was -0.0249. The composite z-score in [8] was 0.702; in [9], 0.169; in assay [10], 0.488; in assay [11] it was 0.439; in [12], 0.625; in assay [13], 0.986. The composite z-score in assay [14] came out at 0.856; in assay [15], 0.297; in assay [16], 0.484; in assay [18], 0.23; in assay [19], 0.06. In addition, the composite Z-score in assay [2] was 0.381 (inactive). The values for the z-score in assay [17] and in [20] were 1.04 and -1.08 (inactive), respectively.
